Laboratory results from the supplement of paper PMC12632987.
In all, about 4,500 sequences were measured (“median log2 fold change of GCK-ALFA target abundance (FLAG IP / Myc IP barcode read proportion)”: median about 0.078, lowest 2% from about -0.6 on). This excerpt belongs to a sample that is enriched for the lowest values.

B1: GBRAP_35_5545 (protein)
chain: DFDEETVEMLLNTMEDIVLALPDVSPEEKLILARHLIDLAEKAIEEKPKNVELLKRGIEVLERAIEIVKASDLPEEEREELIERLEEVKEKFEKLLKENE
B2: GBRAP_35_5547 (protein)
chain: DPETETVEMLLNTMEDIVLALPDVSPEDLETLTKHLIDLANLAIEEKPKNKELLERLIKALEEAIKIVEASDLPEEVKAELLKELEKARKEAEKLLEKVK
B3: GBRAP_35_5544 (protein)
chain: MEEEETVEMLLNTMEDIVLALPDVSPEEQLILTKHLIKLAKLAIEEKPKNKELLKRGIEALKEAIKIVKESDLPEEEKEKLLKELEEAKEKFEKLLKKVE
B4: GBRAP_128_3307 (protein)
chain: MDEELLEEARELIERLKEADEEEAAELVREIAELLEKATPEEREEIAELFEEALKELSAEKLDVVADTLRELIPKATPETANVLADLQVEALNLAEEKEE
B5: GBRAP_160_4379 (protein)
chain: SEELKELKEEVKKLKEEFKEEAKDLSTAEVRTLAIGVLSEIAALVWSNEAVSEETKDKIMKIIDDAIAKIRANADASPEEIVAIVTEAFDKIIELIEKEE
B6: GBRAP_125_3112 (protein)
chain: NMEEILEALRIILKALGFDEEEIEEAVRLAREYGIKGTMIAAALALGWEEVAELLEKLSEEEVKEALLRTAEKIKENPELTPEEVKELLKEVLKEILEKK
B7: GBRAP_11_2866 (protein)
chain: NKEKLKEIAELLEKLIEVLERLLEEGVDNEELREEALKLAKEILELVKKYSDEADVKLAEYALELLEKAEEDPANAEQYVQEALAFARVLLGNVLLRIDE
B8: GBRAP_52_6101 (protein)
chain: AAAEAEALVERLLALVRAGREAEARAEAAALAAEMDEARLRVLTEALAARARAAAPEDLDAVWRLAELLADELEAAGWPDVLVDDLLAATAAALYERELA
B9: GBRAP_128_3576 (protein)
chain: SDEEILEKAKELIKKIIESDVEEAKKYAEELAKLLKEADPETREKIVELILEALPKLSVEKLEVLADVFREQRPKADPETANLLAEIEVEALNEAVEKEE
B10: GBRAP_166_4948 (protein)
chain: SLEEVIEETREFIRELAERMKTLNDEERLDALIEIAERLEEARKAGVSEEDLLELVREALELVKEAGGSVEQFVGALDMFVDLDEEELDKVAEIAEEVKA
B11: GBRAP_137_3672 (protein)
chain: MIDAKIEIEDGLAYAELTYKGSLEEAKKAAEIAEEIAGKIPGIAISTKVDEDGTLTIDLGGTLEQIMKFLKELAKALNVTINVTIKDLDTGETTKETIKA
B12: GBRAP_160_4310 (protein)
chain: KEELEALKKEVKEIFEEAKKLIEGETKEQQKAIVKVALGEVILLAFESPAITEEAEEKIAEIADEAIATLDANPDLTTEEIKKLLEEAEKKILELIEKLK
B13: GBRAP_74_6571 (protein)
chain: MEKYTKEMKAAAAAGDVKKAIKIVEEMIEKGIKKVSAEFLNALATIAEKHLPKATPEEQERFIDAASELVDLVLESEQDEETYKALNKLITALYEAELAR
B14: GBRAP_57_6475 (protein)
chain: MERLKAVEEAAERALALIDARAPREEILAAVRELAELLSEETLRDVLLIADPEAPEDLSKEEAIARLVALAAAYLDAGDYDGLRRLVELMLGTAEMDFEE
B15: GBRAP_39_5697 (protein)
chain: EREEEAEDTFSYLEAIGAKYQVEEKISLEEARERTRELAERFIKEHPEIAEVLKELLELAEKAGDLAILALLGLLLRAEEGTPLEEIKKDAELLIEYLKS
B16: GBRAP_125_2965 (protein)
chain: SEEEALEALAIIAKALGFDEDEVEEAVELARRFGLKKTLIALFLAEGYEEVADLVEKLTEEEAREVAKKLAEEIKKNPELTPEEVVELAKKLFEEVIAKK
B17: GBRAP_80_6822 (protein)
chain: MEEELEANLKALEAVDPEIAKIVREIVEIARELGVPLETLVRLAKAILELAKVDKEKARELAEELLEELREEREEGDREGALAELVDAESEALLEVEELE
B18: GBRAP_184_5158 (protein)
chain: KVLERTIEADNLEELKKKLKEIKEEAAKTKADLIVVLNLKELTKEMLETALSTLGEIKKEGLAPSITLLIENEMNDEQIDFALKLADEAGVTLVVAIPDE
B19: GBRAP_160_4463 (protein)
chain: KEEVKEAVEELRERVEEVLEDSENMSPEQILLAVAVEVGSSLLEWEEEGKISDEQAEILAKAIDELLRLAKEEKNASPEEAKKRAREIVEKAAKEILAAA
B20: GBRAP_78_6736 (protein)
chain: EIEELIDKALEELNRAARLAQQFPLEEQTELLDLIIDASTLLEEAEEEGFDLKLLEEALKKLKEALKLAKKLKTPLAEKLAKELEEAIKLVEKAIKLVKE
B21: GBRAP_128_3567 (protein)
chain: STAAAVAQARALLEAIKAGDAATRRAAAEALVALLAAADPETREAITAEILERLPELSAEDLEVLADVFRAARPAADPATAEALAEIQVEALNEREEKEE
B22: GBRAP_35_5597 (protein)
chain: DTDQLAVDSLIDMIEATIEGIPELPVDTLVSITNLLIKDAEELRKQLKNNVEALERIAKALEKLKEALKKHHGDNPKVQETIEKVEKAIKELKEQAKKAL
B23: GBRAP_184_5332 (protein)
chain: KTLEVHIENLPIEEIIKKVEEAAKKAAEEGADLLISIDASGYSIEEIIELIKKIGEIAKKYGVKNVTLGIDKEVNEEEADKLIEEADKYGIRLVLPLKDE
B24: GBRAP_184_5329 (protein)
chain: KTLEVHIENLPIEEIKKKVEEALKEAAAQGAALSIYIDASGYSIEEIKELIEYIGELAKKYGVKDVTLGIDKAVNEEEADILIEIADKYGIRLVLPLEDE
B25: GBRAP_83_6990 (protein)
chain: KEKITVAANGDDIEEAAEIVIDLTKEEGYEVDVEIIATKEDWEKVLEMVERLAEAGIETDITVLAEGITEEEAKEKQKELEEIAKEHGVNINVKVYAIEP
B26: GBRAP_83_6970 (protein)
chain: MEKVDVVTTPDHVEEAAEAARDLAEEEGYEVTVILVGSPEEVLKSAEIVAEKLKDIKNVSIRAAVRGVRKEEAEKTKKKLEEIGKKYGLKVEFDAELIEE
B27: GBRAP_106_2555 (protein)
chain: SEEEKFEKLIKESREEAEKEIADTRAWLAARRDQLTPEEIRAIETYTKKYLVAKILHKAIEAGFITKEEAEEILKEALSKTDFTPEEAVKFTLEKIKELY
B28: GBRAP_160_4810 (protein)
chain: KEKAEKLMEEARKDLLETAEASADLPIEDRARLLEAEGYTSILDFEEELNISDETEEELDEVVDDLVARLLANPDLSREEVLALVEEAVERMKEIVEKEV
B29: GBRAP_160_4809 (protein)
chain: MEKAEKLLEEARKDLLETAEASKDLPIEDRARLLEAEGYTSILDFEEELNISDETEEKLAQVVDDLVATLLANPDLSDEEVLALVEEAAEKMKEIVKEEV

molecular target: GABARAP, O95166; assay: median log2 fold change of GCK-ALFA target abundance (FLAG IP / Myc IP barcode read proportion) (log2 ratio); each designed protein is fused to an ALFA-tag nanobody in HEK293 cells to bring the named protein to FLAG-tagged glucokinase (GCK); Myc marks an untargeted standard; higher = target protein stabilised (more abundant); conditions: target protein: 3xFLAG-MCP-GCK-ALFA reporter; HEK293 landing pad (RPLP)
Procedure: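 LABEL-seq trans screen in HEK293 landing-pad cells. Each de novo designed 100-aa effector handle, binding the indicated effector (E3 ligase, DUB or autophagy protein), is fused to a constant NbALFA target handle and induced with 2 ug/mL doxycycline. A FLAG-MCP-GCK-ALFA target and a Myc-MCP standard reporter were transfected, and after 48 h circRNA barcodes were recovered by anti-FLAG and anti-Myc IP and sequenced. The value is the median across barcodes (at least 3 per design) of log2(FLAG/Myc read-proportion ratio), with the two transfection replicates pooled. Negative values mean degradation and positive values mean stabilisation of the target.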

Chain of GABARAP, O95166 (O95166 whole entry, the tested form may be a part): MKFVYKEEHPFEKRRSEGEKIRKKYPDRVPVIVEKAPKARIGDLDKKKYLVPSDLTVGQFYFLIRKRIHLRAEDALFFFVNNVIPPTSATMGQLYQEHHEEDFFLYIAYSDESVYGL

Row | Binder | median log2 fold change
1 | B1 | 0.127
2 | B2 | 0.0216
3 | B3 | -0.612
4 | B4 | 0.0926
5 | B5 | 0.234
6 | B6 | -0.66
7 | B7 | -0.0773
8 | B8 | -0.279
9 | B9 | 0.00207
10 | B10 | 0.0139
11 | B11 | 0.117
12 | B12 | -0.615
13 | B13 | -0.298
14 | B14 | 0.257
15 | B15 | 0.186
16 | B16 | -0.872
17 | B17 | -0.574
18 | B18 | -0.0197
19 | B19 | -0.697
20 | B20 | -0.0442
21 | B21 | 0.197
22 | B22 | 0.00193
23 | B23 | -0.598
24 | B24 | -0.086
25 | B25 | -0.0785
26 | B26 | 0.197
27 | B27 | -0.507
28 | B28 | -0.669
29 | B29 | -0.35
